Measurements: PubChem BioAssay
Measured potencies and affinities stand elsewhere. Inconclusive results are not listed. Calls of active or inactive are those of the source.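 The calls were made as follows, unless noted: active = fitted half-maximal concentration for viability loss no higher than twice the top valid dose, in every repeat run; inconclusive = repeat runs disagree, flat partial loss, or poor curve fit; inactive = the rest.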

Experiments:
[1] = RMG-1 ovarian cancer cell viability loss – cherry-pick, dose response (AID 687029;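 active = signal drop whose fitted half-maximal concentration is at most twice the top valid dose, in every test run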;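 also: cells exposed to compound for 96 hours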)
[2] = IOSE-T80 viability loss, PAX8-independent line – cell-based, cherry-pick, selectivity assay for PAX8 inhibitor project, dose response (AID 687032);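 also: cells exposed to compound for 96 h before reading; 0% = neutral control wells and -100% = 2 µM mitoxantrone kill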
[3] = CMV-driven luciferase expression suppression in HEK293 – cell-based, luminescence, dry powder, counter-screen for Pax8 inhibitor project, dose response (AID 743020;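 active = signal-lowering compounds whose fitted half-maximal concentration is at or below twice the top tested dose in every run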;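 also: HEK293 cells stably expressing the CMV luciferase reporter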)
[4] = general cell-killing toxicity readout – plate reader, dry powder samples, cytotoxicity control for PAX8 inhibitor project, dose response (AID 743021; call rule not given here)

Measured: activity change, negative = inhibition

COc1ccccc1C(=O)Nc1nc2ccccc2s1
inactive: [1] | [2] | [3]

CN(C[C@H]1N[C@@H](CO)[C@@H]1c1ccc(C2=CCCC2)cc1)C(=O)c1ccc(F)cc1
inactive: [1] | [2] | [3] 0.4% [at 8 µM]

O=C(Nc1cccc(NC(=O)c2ccc([N+](=O)[O-])o2)c1)c1ccco1
inactive: [1] | [2] | [3]

C[C@H](CO)N1C[C@H](C)[C@@H](CN(C)C(=O)Nc2ccc3c(c2)OCO3)Oc2cc(C#Cc3ccncc3)ccc2S1(=O)=O
inactive: [1] | [2] | [3]

COc1cccc(/C=N/Nc2ccc(C(=O)O)cc2)c1O
inactive: [1] | [2] | [3]

O=C(C[C@@H]1C/C=C/CC[C@H](Cc2ccc(F)cc2)C(=O)OC[C@@H](Cc2ccccc2)NC1=O)N[C@H](CO)Cc1ccccc1
inactive: [1] | [2] | [3]

C=C1CC(Cn2cc(Br)c(=O)[nH]c2=O)(c2ccc(-c3ccccc3)cc2)OC1=O (configuration not stated)
inactive: [1] | [2] | [3]

COc1cccc(/C=N/Nc2cc(C)nc(-c3ccccc3O)n2)c1O
inactive: [1] | [2] | [3]

CCN1CCN(Cc2ccc(NC(=O)c3cc(NC(=O)c4cncc(-c5ccc(C#N)cc5)c4)cc(OC)c3)cc2C(F)(F)F)CC1
inactive: [1] | [2] | [3]

O=C(OCc1ccccc1)N(CCCCN(CCCNCc1ccccc1)C(=O)OCc1ccccc1)CCCNCc1ccccc1
inactive: [1] | [2] | [3]

O=S(=O)(c1ccc2c(c1)C(=NO)c1cc(S(=O)(=O)N3CCCCC3)ccc1-2)N1CCCCC1
inactive: [1] | [2] | [3]

COc1ccc(C#Cc2ccc([C@@H]3[C@H](CO)N4CCCCN(C(=O)Nc5cccc(F)c5)C[C@@H]34)cc2)cc1
inactive: [1] | [2] | [3]

O=C1C=CC(=O)c2c(O)c(N3CCN(CCOCCO)CC3)c(Br)c(O)c21
inactive: [1] | [2] | [3]

CS(=O)(=O)c1ccc(C(=O)OCC(=O)N2CCN(CCC3CCCCC3)CC2)cc1[N+](=O)[O-]
inactive: [1] | [2] | [3]

C#CCN(C[C@@H]1[C@@H](OC(=O)NCCCCCC)[C@@H](OC(=O)NCCCCCC)Cn2c(=O)ccc(=O)n21)S(=O)(=O)c1ccc(C)cc1
inactive: [1] | [2] | [3]

O=C(CCl)N=c1sccn1Cc1ccccc1Cl
inactive: [1] | [2] | [3]

O=C(NC1CCCCC1)C(c1cccnc1)N(C(=O)CCl)c1ccccc1Cl (configuration not stated)
inactive: [1] | [2] | [3]

CC[C@@H](C(=O)[C@@H](C)[C@@H](O)[C@H](C)CCc1ccc(C)c(O)c1C(=O)O)[C@H]1O[C@](CC)([C@H]2CC[C@](O)(CC)[C@H](C)O2)C[C@@H]1C
inactive: [1] | [2] | [3]

Cc1ccc2c(CC(=O)OCC(=O)Nc3ccc(Cl)cn3)coc2c1
inactive: [1] | [2] | [3]

O=C(CC1SC(=Nc2cccc3ccccc23)N(Cc2ccccn2)C1=O)Nc1ccccc1Br (configuration not stated)
inactive: [1] | [2] | [3]

CCC(OC(=O)c1ccc(S(C)(=O)=O)c([N+](=O)[O-])c1)C(=O)NC1C2CC3CC(C2)CC1C3 (configuration not stated)
inactive: [1] | [2] | [3]

COc1ccccc1C#Cc1ccc([C@H]2[C@@H](CO)N(C(=O)C3CCCCC3)[C@H]2C#N)cc1
inactive: [1] | [2] | [3]

O=C(NC1=CC(=O)c2ccccc2C1=O)c1ccccc1
inactive: [1] | [2] | [3]

COC(=O)[C@@H]1Cc2c([nH]c3ccccc23)C(C)(C)N1C(=O)CCl
inactive: [1] | [2] | [3]

CCSc1ccc(-c2cc(NC=O)c3ncc(-c4cccc(C(=O)NCCN(C)C)c4)n3c2)cc1
inactive: [1] | [2] | [3]

COc1ccccc1-c1ccc(OCCCN2CCC(C(O)(c3ccccc3)c3ccccc3)CC2)cc1
inactive: [1] | [2] | [3]

COc1cc(OC)nc(-n2ncc(Br)c(Br)c2=O)n1
inactive: [1] | [2] | [3]

Cc1cc(N/N=C/c2ccc(O)c(C)c2O)nc(-c2ccccc2O)n1
inactive: [1] | [2] | [3]

COc1ccc(C(=O)NNC(=O)c2ccccn2)cc1
inactive: [1] | [2] | [3]

Cc1nn(-c2nc3ccccc3[nH]2)c(=O)c2ccccc12
inactive: [1] | [2] | [3]

COc1cccc(/C=C2/Sc3ccc(C(=O)NCCN4CCCCCC4)cc3NC2=O)c1
inactive: [1] | [2] | [3]

COc1ccc(C(C(=O)NC2CCCCC2)N(C(=O)CCl)c2cccc(Cl)c2)cc1 (configuration not stated)
inactive: [1] | [2] | [3]

COc1ccc(C(C(=O)NC2CCCCC2)N(C(=O)CCl)c2ccc(C)cc2)cc1 (configuration not stated)
inactive: [1] | [2] | [3]

CC(C)CN1CCN(C(=O)COC(=O)c2ccc(S(C)(=O)=O)c([N+](=O)[O-])c2)CC1
inactive: [1] | [2] | [3]

CN(C[C@H]1N[C@@H](CO)[C@@H]1c1ccc(C2=CCCC2)cc1)C(=O)c1ccncc1
inactive: [1] | [2] | [3]

O=C(O)c1ccc(N/N=C/c2ccc3nccnc3c2)cc1
inactive: [1] | [2] | [3]

COc1cccc(N(C(=O)c2ccco2)c2nc(-c3sc(NC(=O)c4ccco4)nc3C)cs2)c1
inactive: [1] | [2] | [3]

COC(=O)C1=C(SC)N(c2ccccc2)C(c2ccccc2)CC1=O (configuration not stated)
inactive: [1] | [2] | [3]

C=C1CCc2c([nH]c3ccc(OCC(C)C)cc23)C1=O
inactive: [1] | [2] | [3]

COc1cc(/C=N/NC(=O)c2ccc(CN3C(=O)c4cccc5cccc3c45)cc2)cc(OC)c1O
inactive: all assays above

CCCN(CCC)Cc1c(C(=O)N/N=C/C(C)=C\c2ccco2)nnn1-c1nonc1N
inactive: all assays above

CC(=O)NC(CCc1ccc(Cl)c(Cl)c1)c1cccc(O)c(=O)c1 (configuration not stated)
inactive: all assays above

COc1ccc(S(=O)(=O)/N=C2\C=C(Nc3ccc(O)cc3)C(=O)c3ccccc32)cc1
inactive: [1] | [2] | [3]

CCN(CC)CC(C)(C)C(=O)/C=C/c1ccc(/C=C/C(=O)C(C)(C)CN(CC)CC)cc1
inactive: all assays above

Cc1ccccc1N=C1N=C(N)c2ccccc21
inactive: all assays above

C[C@@H]1CCCCO[C@@H](CN(C)Cc2ccc(Cl)c(Cl)c2)[C@H](C)CN([C@@H](C)CO)C(=O)c2cc(NC(=O)CCC(F)(F)F)ccc2O1
inactive: all assays above

Cc1cc(Sc2nnc(N)s2)c2ccccc2n1
inactive: all assays above

O=C(NC1CCCCC1)C(c1cccs1)N(C(=O)Cc1c[nH]c2ccccc12)c1ccc(F)cc1 (configuration not stated)
inactive: all assays above

Cc1ccc2c(c1C)-c1c(ccc(C)c1C)C(=O)C2=O
inactive: all assays above

CCCCn1nc(C(=O)Nc2cc(C(F)(F)F)ccc2N2CCOCC2)ccc1=O
inactive: all assays above

C=C(C)C(=O)OC1(C(F)(F)F)Oc2cc(C)ccc2NC1=O (configuration not stated)
inactive: all assays above

Cc1cccc(NC(=O)CC23CC4CC(C2)CC(n2nnc(C)n2)(C4)C3)c1
inactive: all assays above

O=C(CN1C(=O)c2ccccc2S1(=O)=O)N1CCc2ccccc21
inactive: all assays above

CC(C)N(CC(=O)Nc1ccc(Cl)cc1C(F)(F)F)C(=O)CCl
inactive: [1] | [2] | [3]

C[C@@H]1CCCCO[C@H](CN(C)Cc2ccncc2)[C@H](C)CN([C@@H](C)CO)C(=O)c2cc(NC(=O)NC3CCCCC3)ccc2O1
inactive: all assays above

CC[C@@]1(O)C(=O)OCc2c1cc1n(c2=O)Cc2cc3c(CN(C)C)c(O)ccc3nc2-1
inactive: all assays above

C=CC[C@H](CC(=O)N(CCO)Cc1ccccc1)C(=O)N[C@@H](COC(=O)[C@H](CC=C)CC(=O)OC(C)(C)C)Cc1c[nH]c2ccccc12
inactive: all assays above

O=S(=O)(/C(=C/c1ccc(C(F)(F)F)cc1)c1nc2ccccc2[nH]1)c1ccccc1
inactive: all assays above

O=C(OCC(=O)N1CCN(C(=O)c2ccco2)CC1)c1cccc(S(=O)(=O)N2CCc3ccccc32)c1
inactive: all assays above

COC(=O)C1=C(C)N(Cc2cccc(C(F)(F)F)c2)C(=NCC2CC2)NC1c1cccc(C(F)(F)F)c1 (configuration not stated)
inactive: [1] | [2] | [3]

CC1=C(C(=O)OC2CCCCC2)C(c2cccnc2)n2ncnc2N1 (configuration not stated)
inactive: all assays above

COc1cccc(/C=N/NC(=O)c2ccc(N3CCCC3=O)cc2)c1
inactive: all assays above

CCC(=O)Oc1ccc2c(C)cc(=O)oc2c1C(=O)c1ccccc1
inactive: all assays above

O=C(Nc1ccc([N+](=O)[O-])cn1)c1cc(-c2cccc(Br)c2)nc2ccccc12
inactive: all assays above

O=C(N/N=C/c1ccc(Cl)c([N+](=O)[O-])c1)c1cc(-c2ccc3c4c(cccc24)CC3)n[nH]1
inactive: all assays above

COc1ccc(C(=O)c2cc([N+](=O)[O-])ccc2N2CCOCC2)cc1
inactive: all assays above
